Compound activity deposited in PubChem by National Center for Advancing Translational Sciences (NCATS).
Rows were chosen to be rich in hits. Some 11% of all compounds tested hit in one or more screens of this group.
HEK293 tox: kills HEK 293 cells | HEK 293 viability, ATP luminescence (CellTiter-Glo), 48-72 h | Potency, µM (highest dose often 115 µM), actives largely listed as inhibitors | actives 6.6% (n = 94,000) | AID 1345083; further: nearly all actives have a fitted effect of over 60% in size
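ATP-coupled CellTiter-Glo luminescence served as viability read-out, recorded 10 min after reagent addition at room temperature. HEK 293 cells, 250 cells/well, had been incubated with pintool-transferred compound for 48 or 72 hr at 37 degree Celsius.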
NIH3T3 tox: cytotoxic compounds in NIH 3T3 cells | NIH 3T3 viability, CellTiter-Glo ATP luminescence, 48-72 h | Potency, µM (titrated, usually from 96.7 µM), most hits filed as inhibitors | actives 4.3% (n = 94,000) | AID 1345082; further: nearly all actives have a fitted effect of over 55% in size
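First NIH 3T3 cells are plated at 400 cells/well; next compound is pinned in; then plates incubate 48 or 72 hr at 37 °C; finally CellTiter-Glo is added and luminescence read after 10 min.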
Luciferase inh: inhibitors of firefly (Photinus pyralis) luciferase; P08659; Potency, µM (highest dose often 115 µM), actives largely listed as inhibitors; actives 2.5% (n = 76,000); purified P. pyralis luciferase, luminescence, biochemical; further: nearly all actives have a fitted effect of over 65% in size
Target sequence (P08659 whole entry, looked up): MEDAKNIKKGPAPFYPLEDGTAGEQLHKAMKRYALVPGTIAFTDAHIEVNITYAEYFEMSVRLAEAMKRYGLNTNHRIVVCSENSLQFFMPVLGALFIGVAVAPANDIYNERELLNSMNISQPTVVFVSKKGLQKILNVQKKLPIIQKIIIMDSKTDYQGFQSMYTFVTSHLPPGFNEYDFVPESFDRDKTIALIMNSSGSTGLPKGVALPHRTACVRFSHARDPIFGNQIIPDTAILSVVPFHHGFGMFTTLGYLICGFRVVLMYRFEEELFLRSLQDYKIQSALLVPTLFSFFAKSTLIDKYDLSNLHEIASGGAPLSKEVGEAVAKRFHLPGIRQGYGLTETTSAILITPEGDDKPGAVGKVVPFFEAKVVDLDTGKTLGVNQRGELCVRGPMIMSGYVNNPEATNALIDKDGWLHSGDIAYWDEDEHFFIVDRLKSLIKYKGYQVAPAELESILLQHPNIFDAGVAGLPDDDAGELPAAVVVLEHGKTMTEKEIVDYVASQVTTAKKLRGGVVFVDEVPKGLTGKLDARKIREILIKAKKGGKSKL
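Luminescence read by CCD imaging after purified firefly luciferase (10nM final) was added to substrate buffer holding 10uM D-luciferin and 10uM ATP, pH 7.5, pre-dosed with compound.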
hNpr1 antagonist: antagonists of human natriuretic peptide receptor Npr1; P16066; HEK293 hNpr1 GloSensor cGMP, ANP-stimulated luminescence; Potency, µM (titrated, usually from 46.3 µM), most hits filed as inhibitors; actives 1.6% (n = 76,000); calls by dose curve; further: nearly all actives have a fitted effect of over 60% in size
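Compound pre-incubated 30 min at room temperature on GloSensor-loaded HEK293 cells stably carrying hNpr1 and the pGS-40F cGMP biosensor. Stimulation uses hNppA at 0.1 nM final; luminescence is taken at baseline and 20 min post-agonist.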
NPR1 antag cnf: hNpr1 antagonism, confirmation assay. AID 1347044. shares compounds with hNpr1 antagonist. HEK293 hNpr1 cGMP GloSensor luminescence, ANP-stimulated. Potency, µM (top dose mostly 57.6 µM), hits mostly inhibitors. actives 76% (n = 1,400); calls by dose curve; further: nearly all actives have a fitted effect of over 70% in size
Npr2 selectivity: antagonizes human Npr2, subtype selectivity check | shares compounds with hNpr1 antagonist | actives 67% (n = 1,400) | HEK293 hNpr2 GloSensor cGMP luminescence, CNP-stimulated | Potency, µM (series often up to 57.6 µM), usual class: inhibitors; calls by dose curve; further: nearly all actives have a fitted effect of over 70% in size
FLuc counter: inhibits firefly luciferase, false Npr1 antagonist flag; shares compounds with hNpr1 antagonist; purified FLuc enzyme, luminescence, Km substrate; Potency, µM (doses to about 57.6 µM), usual class: inhibitors; actives 0.7% (n = 1,400)
GloSensor cGMP: reduces cGMP signal in GloSensor control cells; shares compounds with hNpr1 antagonist; HEK293 GloSensor cGMP, SNP-stimulated, luminescence; Potency, µM (highest dose often 57.6 µM), most hits filed as inhibitors; actives 69% (n = 1,400); AID 1347051; calls by dose curve; further: nearly all actives have a fitted effect of over 70% in size
Of the large screens only hits and unclear results are named; the others gave an inactive call (follow-up assays come after a bar, where shown). Unless noted, the call rests on the fitted dose curve; in most records, active means well fitted curve in the direction sought with a large enough effect; inconclusive means small, poorly fitted or top-dose-only effect, or another doubt; inactive means no such curve, though single readings can be large; an effect the other way counts as inactive or inconclusive.

COc1ccc(C2Cn3nnc(C(=O)NC4CCCCCCC4)c3CO2)cc1 (centres undefined)	HEK293 tox inconclusive, NIH3T3 tox inconclusive, hNpr1 antagonist inconclusive | NPR1 antag cnf inconclusive | Npr2 selectivity inconclusive | FLuc counter inactive | GloSensor cGMP 19µM
Cc1nn2c(c1-c1ccccc1C(C)C)N(C(=O)C1CCOCC1)CCC2	HEK293 tox inconclusive, NIH3T3 tox inconclusive
COc1ccccc1Nc1ncc2c(n1)CN(C(=O)c1cccc(N(C)C)c1)CCN2	HEK293 tox 79µM, hNpr1 antagonist 22µM | NPR1 antag cnf 31µM | Npr2 selectivity 35µM | FLuc counter inactive | GloSensor cGMP 25µM
CC1=C[C@@H](CNC(=O)CCC(=O)O)[C@H](C(C)C)C[C@H]1CC(=O)N1CCN(C)CC1	none
COc1cccc(CN2CCOC3(CCN(Cc4ccc5[nH]ccc5c4)CC3)C2=O)c1	HEK293 tox inconclusive, NIH3T3 tox inconclusive
Cc1noc([C@H]2CCN(Cc3ccsc3)C[C@H]2NC(=O)C2CC2)n1	none
COc1ccc(N2CC(C(=O)N3CCC(C(=O)NCCCc4ccccc4)C3)NC2=O)cc1 (centres undefined)	none
Cn1nc(C(=O)N2CCN(c3cc(-c4ccccc4)[nH]n3)CC2)c2ccccc21	HEK293 tox inconclusive, NIH3T3 tox inconclusive
COCCN1C(=O)c2ccccc2C(C(=O)Nc2cc(Cl)ccc2OC)C12CCCC2 (centres undefined)	HEK293 tox inconclusive, hNpr1 antagonist inconclusive | NPR1 antag cnf 14µM | Npr2 selectivity 8.6µM | FLuc counter inactive | GloSensor cGMP inactive
COc1cc(CNC(=O)[C@@H]2C[C@@H](c3ccc(F)cc3)N(Cc3ccccc3)C2)cc(OC)c1	HEK293 tox inconclusive
Cc1cccc2nc(C(=O)N3CCCC(c4[nH]ncc4-c4ccccc4)C3)cn12 (centres undefined)	HEK293 tox inconclusive, NIH3T3 tox inconclusive, hNpr1 antagonist inconclusive | NPR1 antag cnf inconclusive | Npr2 selectivity inconclusive | FLuc counter inactive | GloSensor cGMP inactive
O=C(c1ccoc1)N1CCCN(C2CCC3(CCNCC3)CC2)CC1	none
CCCCN(C)C(=O)CC1CCN(c2ccnc(OC)n2)CC1	HEK293 tox inconclusive, NIH3T3 tox inconclusive, hNpr1 antagonist 11µM | NPR1 antag cnf 17µM | Npr2 selectivity 15µM | FLuc counter inactive | GloSensor cGMP 11µM
CC(C)Oc1cc(N(C)CC2CC(=O)N(C(C)(C)C)C2)nc(N)n1 (centres undefined)	none
CC(C)c1nc(-c2ccc(OC3CCN(C(=O)c4n[nH]c5ccccc45)C3)cc2)no1 (centres undefined)	HEK293 tox 28µM, NIH3T3 tox inconclusive, hNpr1 antagonist 16µM | NPR1 antag cnf 24µM | Npr2 selectivity 24µM | FLuc counter inactive | GloSensor cGMP 19µM
Clc1cccc(-c2cnc([C@@H]3COCCN3Cc3cnc4ccccc4c3)[nH]2)c1	HEK293 tox 63µM, NIH3T3 tox 79µM, hNpr1 antagonist 28µM | NPR1 antag cnf inconclusive | Npr2 selectivity inconclusive | FLuc counter inactive | GloSensor cGMP inconclusive
CN1CCC([C@@H]2CN(S(=O)(=O)c3cccc(C#N)c3)C[C@H]2C(N)=O)CC1	none
Cc1ccc(C(=O)N2CCN(C(=O)c3nnn4c3COC(c3ccc(F)cc3)C4)CC2)cc1C (centres undefined)	HEK293 tox 45µM, NIH3T3 tox inconclusive, hNpr1 antagonist 11µM | NPR1 antag cnf 27µM | Npr2 selectivity 22µM | FLuc counter inactive | GloSensor cGMP 24µM
O=C1NC(C(=O)N2CCN(Cc3ccc(F)cc3F)CC2)Cn2cccc21 (centres undefined)	none
OC(c1cccc(C(F)(F)F)c1)c1nc(Nc2ccc3c(c2)OCO3)n[nH]1 (centres undefined)	HEK293 tox inconclusive, NIH3T3 tox inconclusive, hNpr1 antagonist inconclusive | NPR1 antag cnf inconclusive | Npr2 selectivity inconclusive | FLuc counter inactive | GloSensor cGMP inconclusive
OC1CC(c2cc(N3CCC(Cc4noc(C5CC5)n4)CC3)ncn2)C1 (centres undefined)	NIH3T3 tox inconclusive, hNpr1 antagonist 0.79µM | NPR1 antag cnf 0.86µM | Npr2 selectivity 1.2µM | FLuc counter inactive | GloSensor cGMP 0.77µM
O=C(CCC1CCN(C(=O)c2ccoc2)CC1)N1CCC(Cc2ccccc2)CC1	HEK293 tox inconclusive, NIH3T3 tox inconclusive | NPR1 antag cnf inconclusive | Npr2 selectivity inactive | FLuc counter inactive | GloSensor cGMP inconclusive
O=C(Nc1cnc(-c2cccc(Cl)c2)nc1)c1cc(F)cc(F)c1	HEK293 tox inconclusive, NIH3T3 tox inconclusive
CNC(=O)N1CCC(C2CCN(C(=O)CCc3ccc(OC)cc3)C2)CC1 (centres undefined)	none
CCC[C@H]1CN(C(=O)c2ccccc2Cc2ccc(C)cc2)C[C@@H]1N	HEK293 tox inconclusive, NIH3T3 tox 89µM | NPR1 antag cnf inconclusive | Npr2 selectivity inconclusive | FLuc counter inactive | GloSensor cGMP inactive
CC(=O)N1Cc2ccccc2CC2(CCN(Cc3ccccc3)C2)C1 (centres undefined)	none (no result: Luciferase inh, hNpr1 antagonist) | NPR1 antag cnf inactive | Npr2 selectivity inactive | FLuc counter inactive | GloSensor cGMP inactive
Cn1c(CNC(=O)CC[C@H]2NC(=O)c3ccccc3NC2=O)nc2ccccc21	none
COc1cccc(CNc2cc(Cl)nc3ccnn23)c1	HEK293 tox inconclusive, NIH3T3 tox 28µM, hNpr1 antagonist inconclusive | NPR1 antag cnf 40µM | Npr2 selectivity 35µM | FLuc counter inactive | GloSensor cGMP 35µM
COCCC(=O)N[C@@H]1CN(Cc2ccccc2)C[C@H]1CN(C)C	none
Cc1ccc(OCCC2CCN(C(=O)Cc3cccnc3)C2)cc1 (centres undefined)	HEK293 tox inconclusive, hNpr1 antagonist inconclusive | NPR1 antag cnf inconclusive | Npr2 selectivity inconclusive | FLuc counter inactive | GloSensor cGMP inconclusive
CC(C)NC(=O)N1C2CCC1CN(c1ccc(C(F)(F)F)cc1)C2	HEK293 tox inconclusive, NIH3T3 tox inconclusive (no result: Luciferase inh, hNpr1 antagonist) | NPR1 antag cnf 21µM | Npr2 selectivity 19µM | FLuc counter inactive | GloSensor cGMP 15µM
O=C(c1ccc(F)cc1)N1CCC2(CC1)CC(N(Cc1ccc(F)cc1)C1CC1)CCO2 (centres undefined)	HEK293 tox inconclusive, NIH3T3 tox inconclusive, hNpr1 antagonist inconclusive | NPR1 antag cnf inconclusive | Npr2 selectivity inconclusive | FLuc counter inactive | GloSensor cGMP inconclusive
CC(=O)Nc1ccc(NC(=O)c2cc3c(n2C)CCN(Cc2ccccc2)C3)cc1	none
O=C(CC1CCCCC1)N1CCC(Cc2nc(-c3ccccc3)no2)CC1	HEK293 tox inconclusive, NIH3T3 tox inconclusive, hNpr1 antagonist 10µM | NPR1 antag cnf 14µM | Npr2 selectivity 15µM | FLuc counter inactive | GloSensor cGMP 9.7µM
